High-throughput results deposited in PubChem BioAssay by National Center for Advancing Translational Sciences (NCATS).
This is one part of a sample in which hits are shown more often than they occur.
DT40 TDP1 no CPT: qHTS for Inhibitors of human tyrosyl-DNA phosphodiesterase 1 (TDP1): qHTS in cells in absence of CPT. DT40 Tdp1-/- hTDP1 cells, no CPT, ATP luminescence, 48 h. Potency, µM (highest dose often 46.2 µM), for the others: top-dose activity change, negative = growth inhibition, most hits filed as inhibitors. 420,000 tested, 15% active. AID 686978, 2013; also: potency is read from the fitted curve at half-maximal effect; nearly all actives have a fitted effect of over 55% in size
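Growth of hTDP1-complemented DT40 Tdp1-knockout cells is measured by ATP luminescence after at least 48 hr compound exposure at 37 °C, with DMSO substituting for the 20 nM CPT used in the parallel screen.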
HT1080 IDH1KD tx: kills HT-1080 cells with IDH1 knockdown; Potency, µM (titrated, usually from 46.1 µM), for inactives: top-dose activity, negative = toxicity, usual class: cytotoxic; 360,000 tested, 2% active; HT-1080 IDH1 knockdown viability, ATP luminescence, 48 h; AID 686971;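 also: potency is read from the fitted curve at half-maximal effect; 0% = DMSO wells and -100% = cell-free medium wells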
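Assay cells: HT-1080 with IDH1 knockdown, 750 per well, RPMI/5% FBS. Exposure: 48 h at 37 °C following 2 h pre-incubation. Read: CellTiter-Glo luminescence; fitted concentration-response, curve class assigned.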
TDP1 cell CPT: growth inhibition of DT40 Tdp1-/-;hTDP1 cells with camptothecin (screen for TDP1 inhibitors) | AID 686979 | 420,000 tested, 12% active | Potency, µM (top dose mostly 46.2 µM), without a hit: at the highest dose activity change, negative = growth inhibition, usual class: inhibitors | chicken DT40 Tdp1-/-;hTDP1 cells + 20 nM CPT, ATP luminescence, 48 h; also: potency is read from the fitted curve at half-maximal effect; nearly all actives have a fitted effect of over 55% in size
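Chicken DT40 Tdp1-/- cells stably complemented with human TDP1 were seeded at 400 cells/well in medium containing 20 nM camptothecin, exposed to pin-transferred compounds, and grown at 37 °C for at least 48 hr. Viability was read as ATP luminescence.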
IL-1B inflam inh: inflammasome signaling inhibition, IL-1 beta readout | activity change, % at 57.5 µM | 360,000 tested, 4.7% active | THP-1 LPS/ATP IL-1B secretion, AlphaLISA, 16 h; active compounds read low; in the data active = activity change below about -50%; inconclusive = mostly about -30% to -49%
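Secreted IL-1B measured by AlphaLISA bead assay after 16 h compound exposure of THP-1 cells; compounds (final up to 57.5 uM) added 1 h before LPS (250 ng/mL) and ATP (1.25 mM) stimulation; lower signal means less secretion.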
HT1080-NT tox: kills 2HG-producing HT-1080-NT fibrosarcoma cells; HT-1080-NT fibrosarcoma viability, CellTiter-Glo ATP luminescence, 48 h; 360,000 tested, 1.6% active; Potency, µM (top dose mostly 46.1 µM), inactives show top-dose activity, negative = less viability, hits mostly cytotoxic;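 also: NT is the 2HG producing partner of a matched IDH1 knockdown line; potency is read from the fitted curve at half-maximal effect; 0% = DMSO-treated cells and -100% = media-only wells without cells; nearly all actives have a fitted effect of over 55% in size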
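HT-1080-NT fibrosarcoma cells (2HG-overproducing), 750 cells/well in RPMI with 5% FBS, dosed after 2 h and incubated 48 h at 37C. CellTiter-Glo luminescence normalized to DMSO and no-cell wells; concentration-response curves fitted and classed.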
ALOX12 inh: inhibitors of human 12S-lipoxygenase ALOX12; 580,000 tested, 1.1% active; purified 12hLO, xylenol orange hydroperoxide absorbance; P18054; Potency, µM (highest dose often 108 µM), for the others: at the highest dose activity change, negative = inhibition, usual class: inhibitors; also: potency is read from the fitted curve at half-maximal effect
Target sequence (P18054 whole entry, looked up): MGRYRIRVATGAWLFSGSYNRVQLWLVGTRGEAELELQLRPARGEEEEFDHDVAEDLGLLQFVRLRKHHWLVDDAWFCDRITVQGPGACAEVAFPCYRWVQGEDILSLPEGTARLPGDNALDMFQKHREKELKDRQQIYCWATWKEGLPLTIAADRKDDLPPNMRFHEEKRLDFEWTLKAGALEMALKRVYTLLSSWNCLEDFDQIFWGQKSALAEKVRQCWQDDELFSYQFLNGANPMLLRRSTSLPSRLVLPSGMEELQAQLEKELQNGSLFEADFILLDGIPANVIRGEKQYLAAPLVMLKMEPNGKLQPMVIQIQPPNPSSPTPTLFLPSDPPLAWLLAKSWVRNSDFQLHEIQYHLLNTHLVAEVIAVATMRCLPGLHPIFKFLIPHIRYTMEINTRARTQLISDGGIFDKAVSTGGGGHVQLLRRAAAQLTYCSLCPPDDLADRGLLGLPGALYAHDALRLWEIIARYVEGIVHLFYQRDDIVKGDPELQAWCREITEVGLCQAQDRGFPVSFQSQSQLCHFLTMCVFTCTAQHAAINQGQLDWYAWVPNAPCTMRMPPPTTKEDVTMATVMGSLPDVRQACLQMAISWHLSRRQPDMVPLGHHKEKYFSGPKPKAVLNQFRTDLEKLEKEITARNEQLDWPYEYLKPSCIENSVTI
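Purified human 12hLO (150 nM final) in 25 mM Hepes, 0.01% Triton X-100, pH 7.0 was preincubated 15 min at room temperature with compound. Then 40 uM arachidonic acid was added, 30 min. Hydroperoxide was read by Fe-XO absorbance ratio 573/405 nm.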
Active calls of the source: *; ? = inconclusive; . = no result given; [ ] = another dose, or the depositor's remark. Unless noted, calls follow the shape of the dose curve; as a rule, active = well fitted curve in the direction sought with a large enough effect; inconclusive = small, poorly fitted or top-dose-only effect, or another doubt; inactive = no such curve, though single readings can be large; an effect the other way counts as inactive or inconclusive. Unless noted, % is scaled to controls: 0 for no effect and ±100 for the full control effect.

SMILES	DT40 TDP1 no CPT	HT1080 IDH1KD tx	TDP1 cell CPT	IL-1B inflam inh	HT1080-NT tox	ALOX12 inh
CCN1CCN(c2cc(N3CCCC3)c(F)cc2[N+](=O)[O-])CC1	16µM*	1%	?	-7	-12%	?
CC(C)[C@H]1C(=O)N[C@H](CO)Cc2c[nH]c3cccc(c23)N1C	.	.	.	.	.	40µM*
CCCCn1nnnc1C(CCSC)N1CCC2(CC1)C(=O)NCN2c1ccccc1 (stereo not drawn)	?	3%	23µM*	-21	0%	5%
C[C@]1(O)CCC2C3CC[C@@H]4CC(=O)CC[C@]4(C)C3CC[C@@]21C (stereo partly drawn)	?	4%	18µM*	14	11%	-15%
CC(=O)NCCNC(=O)[C@H]1CN2CCC1C[C@@H]2Cn1cc(CN(C)Cc2ccccc2)nn1 (stereo partly drawn)	.	.	.	.	.	34%
CCc1ccc(OCCCN=C(C)c2c(O)n(C)c(=O)n(C)c2=O)cc1	18µM*	?	13µM*	15	-6%	0%
Cc1onc(-c2ccccc2Cl)c1C(=O)OCC(=O)c1ccc2c(c1)OCCO2	15µM*	-20%	?	-21	-18%	0%
CC(=O)c1cccc(NC(=O)NC[C@H]2C[C@@H]3CCN2C[C@@H]3c2cc(-c3cccs3)nc(C)n2)c1	.	.	.	.	.	68%
O=C1NC(=S)NC(=O)C1c1ccccc1	1%	8%	0%	17	17%	32µM*
COc1ccccc1CCNCc1cccs1	.	.	.	.	.	-48%
O=C1Nc2ccccc2/C1=C/c1cnc[nH]1	18µM*	?	?	-25	-7%	19%
Cc1nc2ccccc2c(=O)n1-c1nccs1	-14%	18%	-1%	0	18%	5%
CC(C)c1ccc(NC(=O)c2ccc3c(c2)CCN3S(=O)(=O)c2ccccc2)cc1	5.8µM*	.	4.6µM*	.	.	-21%
COc1cc(C2C(C#N)=C(N)Oc3cc(O)ccc32)cc(OC)c1OC (stereo not drawn)	1µM*	?	1µM*	20	0.56µM*	-21%
CC[C@H]1CN2CC[C@H]1C[C@@H]2CNS(=O)(=O)c1ccc(OC)cc1	.	.	.	.	.	28%[176 µM]
c1cnc(N2CCCC3(CCNCC3)C2)nc1	-24%	.	-2%	.	.	-4%[57.4 µM]
c1cncc(CN2CCOC[C@H]3CCNC[C@H]32)c1	.	.	.	.	.	26%
Oc1ccccc1/C=N/[n+]1ccccc1	18µM*	-1%	21µM*	4	6%	12%
Cn1nc(-c2ccccc2)cc1[C@H]1CN2CC[C@H]1C[C@@H]2CNC(=O)N1CCOCC1	.	.	.	.	.	30%[176 µM]
COc1cccc(CC(=O)N2CC[C@H]3C(=O)NCCCCCN(Cc4cccnc4)[C@@H]3C2)c1	.	.	.	.	.	49%
C=C[C@H]1CN2CC[C@H]1C[C@@H]2CNC(=O)Nc1cccc(C#N)c1	.	.	.	.	.	18%[176 µM]
O=c1c(C=NCCN2CCNCC2)c(O)n(C2CCCCC2)c(=O)n1C1CCCCC1	?	?	16µM*	-61*	20µM*	.
CSc1cccc(NC(=O)NC[C@H]2C[C@@H]3CCN2C[C@@H]3CN2CCOCC2)c1	.	.	.	.	.	29%[176 µM]
COc1cc(C2SCC(=O)Nc3c2c(C)nn3-c2ccccc2)cc(OC)c1OC (stereo not drawn)	-9%	1%	-20%	14	-4%	-5%
C=C[C@H]1CN2CC[C@H]1C[C@@H]2CNS(=O)(=O)c1ccc(OC)cc1	.	.	.	.	.	19%[176 µM]
SMILES	DT40 TDP1 no CPT	HT1080 IDH1KD tx	TDP1 cell CPT	IL-1B inflam inh	HT1080-NT tox	ALOX12 inh
Cc1cc(C)n2c(Nc3ccc4c(c3)OCCO4)c(-c3cc4ccccc4o3)nc2n1	21µM*	-9%	?	19	-8%	?
Cc1cnc(SCc2ccccn2)nc1C1CCCN(C(=O)c2cccc(-c3cccc(F)c3)c2)C1 (stereo not drawn)	16µM*	.	-7%[9.04 µM]	.	.	?
Cc1ccccc1N1C(=O)NC(=O)/C(=C\c2cc(Br)c(N3CCOCC3)o2)C1=O	7.3µM*	-2%	4.1µM*	-103*	1%	-28%
O=C(O)CCCc1ccc(N(CCCl)CCCl)cc1	0.65µM*	1%	0.46µM*	-1	-7%	?
COC(=O)c1c(NC(=O)C2CC=CCC2C(=O)O)sc2c1CCCCC2 (stereo not drawn)	?	-3%	-23%	-1	0%	.
C[C@@]1(CO)[C@H](O)CC[C@@]2(C)[C@H]1CC[C@H]1C[C@@H]3C[C@@]12CC[C@]3(O)CO	0.13µM*	.	0.1µM*	.	.	?
COc1cc(OC)c(OC)cc1CNCCc1ccc(F)cc1	12µM*	-3%	?	-12	-4%	?
CC(C)CCNc1nnnc2c1sc1nc(N3CCOCC3)c3c(c12)CC(C)(C)SC3	18µM*	12%	23µM*	-24	17%	-9%
COc1ccc(OCCn2c(NC(=O)c3ccc(OC)cc3)nc3ccccc32)cc1	16µM*	.	18µM*	.	.	0%
CN1[C@@H]2CC[C@H]1CC(O[C@@H](c1ccccc1)c1ccc(Cl)cc1)C2 (stereo partly drawn)	4.2µM*	.	2.7µM*	.	.	54%
COc1ccc(C2C(C(=O)N3CCC4(CC3)OCCO4)c3cc(OC)c(OC)cc3C(=O)N2C)cc1 (stereo not drawn)	-9%	18%	1%	-1	15%	25%
COc1cc(C(=O)Nc2ccc(Br)cc2C(=O)c2ccccc2)cc(OC)c1OC	-26%	-3%	-18%	-2	-1%	5%
O=C1NCN(c2ccccc2)C12CCN(C(c1cccc3ccccc13)c1nnnn1-c1ccc3c(c1)OCCO3)CC2 (stereo not drawn)	?	-2%	?	?	2%	-15%
CCOc1ccc(-c2cc(C(=O)N3CCN(c4cccc(C(F)(F)F)c4)CC3)c3ccccc3n2)cc1	4.6µM*	.	5.2µM*	.	.	5%
COc1ccc(C)cc1NC(=O)c1c(C)nn(Cc2ccccc2)c1Cl	?	-10%	5%	-98*	-21%	-12%
C1CC(NC2CCOCC2)CCN1	.	.	.	.	.	-10%
Cc1ccccc1CC(=O)N1CCN(C(C)c2nc(C3CC3)no2)CC1 (stereo not drawn)	.	.	.	.	.	-7%
C[C@]12C[C@H](O)[C@@H](O)CC1=CCC1C2CC[C@@]2(C)C1CC[C@@H]2O (stereo partly drawn)	-6%	13%	4%	9	12%	-34%
O=S(=O)(c1ccc(O)cc1)c1ccc(O)cc1	0%	.	7%	4	.	-11%
